# DAX1 inh-1: DAX1 (NR0B1) inhibition, primary screen. 370,000 tested, 1.1% active. inhibition, % at 6.8 µM. HEK293T StAR-luciferase reporter, SF-1/DAX-1 repression relief;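 active = inhibition above the mean over all tested compounds plus 3 SD, cut at about 3.6% in these data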;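 also: 0% = DAX-1 cells with DMSO and 100% = cells lacking DAX-1 with DMSO; higher inhibition means more luminescence from relief of DAX-1 repression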
# DAX1 inh-2: inhibits human nuclear receptor DAX1; 340,000 tested, 0.99% active; inhibition, % at 6.75 µM; HEK293 Gal4-DAX1 luciferase reporter, luminescence;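 active = inhibition above the mean over all tested compounds plus 3 SD, cut at about 4.2% in these data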;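 also: 0% = DAX1-transfected cells with DMSO and 100% = empty-vector control cells with DMSO; inhibition shows as a rise in luminescence from relieved DAX1 repression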
# AHR act: activators of human aryl hydrocarbon receptor; 320,000 tested, 2.5% active; AHR-responsive luciferase reporter cells, luminescence; activation, % at 5 µM; P35869; in the data active = activation above about 47%;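 also: 0% = vehicle wells and 100% = reference agonist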
# Target sequence (P35869 whole entry, looked up): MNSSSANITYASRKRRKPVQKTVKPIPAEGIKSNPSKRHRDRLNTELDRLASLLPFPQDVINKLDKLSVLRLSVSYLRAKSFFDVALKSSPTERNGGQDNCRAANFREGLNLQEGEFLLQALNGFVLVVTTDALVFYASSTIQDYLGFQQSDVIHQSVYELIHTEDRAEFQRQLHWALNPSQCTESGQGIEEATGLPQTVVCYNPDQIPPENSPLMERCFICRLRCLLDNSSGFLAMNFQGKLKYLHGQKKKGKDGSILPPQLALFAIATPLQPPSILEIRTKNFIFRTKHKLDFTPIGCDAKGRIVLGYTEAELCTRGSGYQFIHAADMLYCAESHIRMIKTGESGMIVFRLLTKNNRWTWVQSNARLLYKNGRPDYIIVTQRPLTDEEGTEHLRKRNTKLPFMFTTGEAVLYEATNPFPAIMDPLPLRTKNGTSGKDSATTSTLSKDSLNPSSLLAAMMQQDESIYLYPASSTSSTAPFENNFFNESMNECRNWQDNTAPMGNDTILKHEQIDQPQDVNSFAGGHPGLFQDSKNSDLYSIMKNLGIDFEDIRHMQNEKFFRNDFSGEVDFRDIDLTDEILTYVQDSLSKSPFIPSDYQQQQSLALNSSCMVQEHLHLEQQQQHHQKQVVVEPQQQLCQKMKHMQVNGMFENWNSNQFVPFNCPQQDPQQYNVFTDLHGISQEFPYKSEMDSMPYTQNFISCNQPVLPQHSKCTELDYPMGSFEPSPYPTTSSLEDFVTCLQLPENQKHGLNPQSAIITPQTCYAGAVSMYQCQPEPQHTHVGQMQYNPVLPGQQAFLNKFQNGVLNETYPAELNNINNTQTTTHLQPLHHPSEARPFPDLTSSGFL
# hcDAF12 agonist: activates DAF-12 receptor from parasite H. contortus; HEK293 hcDAF-12 lit1-tk-luc reporter, luminescence; 0% DMSO, 100% Δ7-dafachronic acid; activation, % at 6.8 µM; 370,000 tested, 1.4% active;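 active = activation above the mean of all tested compounds plus 3 SD, cut at about 5.5% in these data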;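 also: 100% = response to 3 µM Δ7-dafachronic acid high control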
# ssDAF-12 act: activators of S. stercoralis DAF-12 nuclear receptor; AID 652126; activation, % at 6.8 µM; HEK293 ssDAF-12/GRIP1 lit1-tk-luc reporter, luminescence; % of 3 µM dafachronic acid response; 370,000 tested, 1% active;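 active = activation above the mean over all tested compounds plus 3 SD, cut at about 0.9% in these data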;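 also: 0% = DMSO-only wells and 100% = 3 µM delta7-dafachronic acid wells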
# hgDAF-12 ag: agonists of H. glycines DAF-12 nuclear receptor | 370,000 tested, 1.8% active | AID 687014 | activation, % at 6.8 µM | HEK293 GAL4-hgDAF12 UAS-luciferase reporter, agonist luminescence; normalized to butyrate control;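 active = activation above a cutoff set at the mean of all screened compounds plus 3 SD, cut at about 10% in these data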;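 also: 0% = DMSO wells and 100% = sodium butyrate wells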
# hgDAF12 conf: confirmation of H. glycines DAF-12 agonists | shares compounds with hgDAF-12 ag | HEK293 GAL4-hgDAF12 luciferase reporter, agonist mode; percent of butyrate response | activation, % at 6.8 µM | 3,300 tested, 80% active | AID 743050;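 active = mean activation over triplicate wells above the hit cutoff derived from the earlier primary screen, cut at about 11% in these data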;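 also: 0% = DMSO low control and 100% = 2 mM sodium butyrate high control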
# LXRb DAF12 ctr: counter-screen for DAF-12 agonists: agonists of human LXR-beta; shares compounds with hgDAF-12 ag; HEK293 Gal4-LXR luciferase reporter, 24 h; activation, % at 6.8 µM; 3,300 tested, under 10 active;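 active = mean activation of the triplicate above a set limit carried over from the primary screen, none filed active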
# * marks the source's active call; other numbers are inactive results; · = no result shown. Only some compounds are listed: those with a hit (about 5.7% of all), similar ones and a draw of the others.
SMILES,DAX1 inh-1,DAX1 inh-2,AHR act,hcDAF12 agonist,ssDAF-12 act,hgDAF-12 ag,hgDAF12 conf,LXRb DAF12 ctr
CCC(/C=N/NC(=O)c1ccccc1F)CC,2,5.3*,8,1,-1,18*,1,0
Cc1ccc2nc(-c3cccc(Cl)c3)c(Cc3ccsc3)n2c1,2,·,·,2,1,16*,8,0
Cc1nc2nc(CSc3ccc(Cl)cc3)cc(=O)n2[nH]1,0,2,1,-1,-1,2,·,·
CCOC(=O)c1ccc(OS(=O)(=O)c2ccccc2)c(OC)c1,3,1,2,4,0,16*,11*,1
O=C(NNC1=NCCCCC1)Nc1cccc(Cl)c1,2,1,·,5,0,19*,18*,0
CN(c1ccccc1)c1nc(N)c([N+](=O)[O-])c(Nc2cccc(F)c2)n1,0,0,7,-2,-1,2,·,·
CCCCN1C(=O)N2CCc3ccccc3C2CS1(=O)=O (stereo not drawn),0,·,·,1,-1,3,·,·
Clc1ccc(-c2ccc(CNCC3CCCO3)o2)cc1 (stereo not drawn),1,-1,3,2,0,3,·,·
C=CCn1c(COc2ccc(Cl)cc2)nnc1SCC(=O)c1c(N)n(C)c(=O)n(C)c1=O,1,2,9,0,-1,-2,·,·
Cc1cccc(N=Nc2c(C)nn(-c3ccccc3)c2N)c1C,0,0,-1,1,-1,16*,11*,0
COc1ccc(OCc2cc(C(=O)N3CCN(C4CCCC4)CC3)no2)c(Cl)c1,3,0,13,5,-1,10,·,·
O=C(Nc1ccc(N2CCCCC2)cc1)c1ccc(F)cc1F,3.6*,2,-3,5.7*,0,13*,17*,1
C/C(=C\C(=O)c1ccc(Br)cc1)NCc1ccc(C)cc1,-1,0,9,0,-1,1,·,·
Cc1cc2ccccn2c1C(=O)c1ccccc1F,-1,0,0,-1,-1,4,·,·
COc1ccc(CNC(=O)c2cc(-c3ccc(OC)c(OC)c3)on2)cc1,-1,0,-9,-2,-1,-2,·,·
COc1ccc2cc(CCNC(=O)c3cccs3)c(=O)[nH]c2c1,4.0*,3,3,4,0,15*,11*,1
O=C(CSc1ccccc1)Nc1ccc(N2CCOCC2)cc1,-1,0,3,1,-1,8,·,·
COc1ccc(OCc2nc(N)nc(Nc3ccccc3)n2)cc1,0,0,47,-2,0,2,·,·
Cc1ccc(CONC(=O)c2ccccc2)cc1,2,4,0,0,0,15*,11*,0
COc1ccc(C(=O)Nc2cc(C)on2)c(OC)c1,2,0,0,3,0,15*,13*,1
O=C1CC2CC1C(C(=O)O)C2C(=O)O (stereo not drawn),0,1,·,2,-1,4,·,·
Fc1ccc(Nc2nc3ccccc3s2)cc1,3,3,7,5,0,26*,12*,0
CC(=O)Nc1ccc(S(=O)(=O)N(C)CC(=O)OCC(=O)NCc2ccco2)cc1,-1,0,-2,0,-1,1,·,·
N#Cc1c(-c2ccccc2)cc(-c2ccccc2)nc1SCCC(=O)O,0,1,0,0,-1,-2,·,·
COc1ccc(-c2nn(-c3ccccc3)cc2CNC[C@H]2O[C@@H](n3cnc4c(=O)[nH]c(N)nc43)[C@H](O)[C@@H]2O)cc1,0,·,·,-2,-1,0,·,·
O=C(NCCN1CCOCC1)c1cc(-c2ccccc2)on1,0,2,12,2,0,24*,23*,0
CC1CC1C(=O)OCc1cc(=O)n2cc(Br)ccc2n1 (stereo not drawn),2,2,-2,0,0,9,·,·
